{
  "source": "PubChem BioAssay AID463173",
  "about": "(ICCB-Longwood Screening Facility, Harvard Medical School, 2010)",
  "note": "In all, about 52,000 compounds went through this assay and about 4,300 (8.3%) were called active. The sample as a whole holds a higher share of actives than the screen did. Unmarked numbers belong to inactive results. Cut-off read from the data, not from the text of the source: active = survival mostly below about 52% (no sharp cut-off); inactive = mostly above about 56%.",
  "data": [
    {"system": "DeltatarO mutant", "assay": "growth inhibition of S. aureus wild type versus tarO mutant, primary screen, teichoic acid synthesis inhibitors, RN4220, OD600 (AID 463173)", "settings": "OD600, 18 h, hits give low values, screened at 18.75 µg/mL (by protocol)", "values": [
      {"smiles": "CCCCn1c(SCC(=O)NCCCOC)nc2c(sc3ccccc32)c1=O", "survival": "128%"},
      {"smiles": "Cc1ccc(S(=O)(=O)N=C2SCCCS2)cc1", "survival": "91%"},
      {"smiles": "Cc1cc(C)c(S(=O)(=O)N2CCC(n3c(C(F)(F)F)nc4cccnc43)CC2)c(C)c1", "survival": "79%"},
      {"smiles": "COc1ccc2nc(NS(=O)(=O)Cc3ccccc3)sc2c1", "survival": "75%"},
      {"smiles": "Cc1oc2ncnc(N3CCCCC3)c2c1C(=O)N1CCN(c2cccc(C(F)(F)F)c2)CC1", "survival": "66%"},
      {"smiles": "CCc1ccc(CNC(=O)CSc2c3c(nc4ccc(Cl)cc24)CCCC3)cc1", "survival": "63%"},
      {"smiles": "Cc1cccc(-n2cc(-c3ccccc3)nc2SCC(=O)Nc2ccccc2Cl)c1", "survival": "115%"},
      {"smiles": "CCOC(=O)c1nnn(C(CC)C(=O)Nc2ccc(F)cc2)c1C(=O)OCC", "note": "(stereo not given)", "survival": "119%"},
      {"smiles": "Cc1oc(-c2ccc(C(=O)N(C)Cc3ccccc3)cc2)nc1CN1CCc2ccccc21", "survival": "119%"},
      {"smiles": "CCCCn1c(COc2cccc(OC)c2)nc2ccccc21", "survival": "57%"},
      {"smiles": "O=C(Nc1ccccc1F)c1ccc2c(Cl)c3c(nc2c1)CCC3", "survival": "21% (active)"},
      {"smiles": "Cc1ccc(C)c(CSc2nc(-c3ccccc3F)nc3c2Cc2c(CO)cnc(C)c2O3)c1", "survival": "108%"},
      {"smiles": "Cc1ccc(Cn2c(=O)n(Cc3ccccc3Cl)c(=O)c3ccccc32)cc1", "survival": "48% (active)"},
      {"smiles": "Cc1ccc(-c2nc(CS(=O)CC(=O)N3CCN(c4ccc(Cl)cc4)CC3)c(C)o2)cc1", "note": "(stereo not given)", "survival": "80%"},
      {"smiles": "Cc1ccc(C)c(NC(=O)CCn2nc(C)c3c(C)n(-c4ccccc4)nc3c2=O)c1", "survival": "37% (active)"},
      {"smiles": "CCCC12CN3CC(C)(CN(C1)C3c1ccc(CC)cc1)C2=O", "note": "(stereo not given)", "survival": "87%"},
      {"smiles": "COc1ccc(-c2cc(C(=O)Nc3c(C)nn(Cc4ccc(C)cc4)c3C)no2)cc1OC", "survival": "60%"},
      {"smiles": "CCCc1cnc2c(c1SCC(=O)NCc1ccc(C)cc1)c(=O)n(C)c(=O)n2C", "survival": "-4% (active)"},
      {"smiles": "Cn1cnc2c(=O)oc3ccc(S(=O)(=O)N4CCN(c5ccccc5)CC4)cc3c21", "survival": "77%"},
      {"smiles": "CC(=O)N1CCC(N(Cc2ccc(C)o2)C(=O)Nc2cccc(C(F)(F)F)c2)CC1", "survival": "91%"},
      {"smiles": "COc1ccc(CCNC(=O)CCCn2c(=O)c3ccccc3n(CC(=O)Nc3cc(Cl)ccc3C)c2=O)cc1OC", "survival": "69%"},
      {"smiles": "CCOc1ccc(C2C(C(=O)OC)=C(C)NC3=C2C(=O)c2ccccc23)cc1OC", "note": "(stereo not given)", "survival": "48%"},
      {"smiles": "COc1ccc(NC(=O)CN2C(=O)CSc3ccc(S(=O)(=O)N(C)C)cc32)cc1Cl", "survival": "74%"},
      {"smiles": "Cc1cccc(-c2nc(CN3CCCC(C(=O)NCCc4ccc(Cl)cc4)C3)c(C)o2)c1", "note": "(stereo not given)", "survival": "34% (active)"},
      {"smiles": "COc1ccccc1C(=O)Nc1nc(-c2ccccc2)ns1", "survival": "45% (active)"},
      {"smiles": "Cc1cc2ncn(CCC(=O)NC(C)(C)C)c2cc1C", "survival": "95%"},
      {"smiles": "CCN(c1ccc(OC)cc1)S(=O)(=O)c1ccc2[nH]c3c(c2c1)CCCCC3", "survival": "80%"},
      {"smiles": "Cc1cc(C)cc(OCC(=O)NCC2(N3CCOCC3)CCCCC2)c1", "survival": "91%"},
      {"smiles": "Cc1ccc(NC(=O)Cn2cc(S(=O)(=O)c3ccc(C)cc3)c(=O)c3cc4c(cc32)OCO4)cc1", "survival": "58%"},
      {"smiles": "CN1CCN(C(=O)/C(=C/c2cccs2)NC(=O)c2cccs2)CC1", "survival": "74%"},
      {"smiles": "Cc1ccc(C)c(NC(=O)CN(CCc2ccccc2)S(=O)(=O)c2ccccc2)c1", "survival": "46% (active)"},
      {"smiles": "O=C(Nc1ccc(Cl)c(Cl)c1)N1CCC(c2ccccc2)C1", "note": "(stereo not given)", "survival": "81%"},
      {"smiles": "CCCS(=O)(=O)N1CCC(N2CCN(Cc3ccc(F)cc3)C(=O)C2=O)CC1", "survival": "83%"},
      {"smiles": "Cc1ccc(NC(=O)C(Cc2c[nH]c3ccccc23)NC(=O)OC(C)(C)C)c(C)c1", "note": "(stereo not given)", "survival": "27% (active)"},
      {"smiles": "Cn1c(Oc2cccc(Cl)c2)nc2c1c(=O)n(Cc1ccccc1Cl)c(=O)n2C", "survival": "66%"},
      {"smiles": "Cn1nnnc1SCCCNCc1cc(Cl)ccc1OCc1ccccc1", "survival": "72%"},
      {"smiles": "Cc1ccc(C)c(CNC(=O)c2ccc3c(c2)nc2n3CCOC2)c1", "survival": "67%"},
      {"smiles": "COc1cc(CNc2ccc3[nH]c(=O)[nH]c3c2)cc(Br)c1OCc1ccc(F)cc1", "survival": "99%"},
      {"smiles": "Cc1noc(/C=C/c2ccco2)c1S(=O)(=O)N1CCC(C(=O)Nc2ccc(F)c(Cl)c2)CC1", "survival": "100%"},
      {"smiles": "CCOC(=O)C1CCCN(C(=O)c2[nH]c3ccccc3c2Sc2ccc(Cl)cc2)C1", "note": "(stereo not given)", "survival": "37% (active)"},
      {"smiles": "CCOc1ccc(C2C(=O)N(C3CCCCCC3)CC(=O)N2Cc2ccc(F)cc2)cc1OC", "note": "(stereo not given)", "survival": "117%"},
      {"smiles": "O=C1C2(Cc3ccccc3)CN3CN(C2)CC1(Cc1ccccc1)C3", "survival": "75%"},
      {"smiles": "Cc1cn2c(=O)c(S(=O)(=O)NCc3ccc(F)cc3)c(C)nc2s1", "survival": "88%"},
      {"smiles": "CCOC(=O)C1=C(CN2CCC(C(=O)OCC)CC2)NC(=O)NC1c1ccc(Cl)cc1", "note": "(stereo not given)", "survival": "111%"},
      {"smiles": "FC(F)(F)COc1nc(OCC(F)(F)F)nc(OCC(F)(F)F)n1", "survival": "74%"},
      {"smiles": "Cc1ccc(-n2c(=O)c3c4c(sc3n(Cc3cc(=O)n5cc(Cl)ccc5n3)c2=O)CCC4)cc1C", "survival": "169%"},
      {"smiles": "Cc1ccc(C(=O)c2oc3ccccc3c2NC(=O)C(C)Oc2ccccc2Cl)cc1", "note": "(stereo not given)", "survival": "40% (active)"},
      {"smiles": "CCN(CCCNC(=O)CN1N=C(c2ccc(C)cc2)CCC1=O)c1ccccc1", "survival": "0% (active)"},
      {"smiles": "CCCN1CCN(CC2=C(C(=O)OCC)C(c3cccc(OC)c3OC)NC(=O)N2)CC1", "note": "(stereo not given)", "survival": "94%"},
      {"smiles": "Cc1ccc2oc(C(=O)Nc3cccc(Cl)c3)cc(=O)c2c1", "survival": "92%"},
      {"smiles": "Cc1cccc(-n2ncc3c(NC4CCCC4)ncnc32)c1", "survival": "69%"},
      {"smiles": "CSc1cccc(NC(=O)Cn2c(=O)n(Cc3ccccc3)c(=O)c3sc4ccccc4c32)c1", "survival": "91%"},
      {"smiles": "Cc1cccc(NC(=O)c2ccc(-n3c(C)nnc3C)cc2)c1", "survival": "88%"},
      {"smiles": "COc1ccccc1CNC(=O)CCc1c(C)nn(-c2ccc(N3CCOCC3)nn2)c1C", "survival": "80%"},
      {"smiles": "CCOc1ccc(NC(=O)C(=O)NCC(c2cccnc2)N2CCc3ccccc32)cc1", "note": "(stereo not given)", "survival": "44%"},
      {"smiles": "O=C(NCc1ccccc1)c1ccc2c(c1)N(Cc1cccc(Cl)c1)C(=O)c1ccccc1S2(=O)=O", "survival": "93%"},
      {"smiles": "Cn1cc(-c2cc3n(n2)CCC(=O)N3CCCC(=O)NCc2ccccc2)c2ccccc21", "survival": "92%"},
      {"smiles": "O=C(CC(c1cccs1)N1Cc2ccccc2C1=O)Nc1ccc(F)c(Cl)c1", "note": "(stereo not given)", "survival": "83%"},
      {"smiles": "Cn1cc(C(=O)O)c(=O)c2ccccc21", "survival": "80%"},
      {"smiles": "CN(C(=O)CSc1nc2ccc(NC(=O)COc3ccc(Cl)cc3)cc2s1)c1ccccc1", "survival": "72%"},
      {"smiles": "Cc1cccc(OCc2nnc(SCC(N)=O)o2)c1", "survival": "91%"},
      {"smiles": "O=C(c1ccccc1Cl)N1CCN(CCc2ccccn2)CC1", "survival": "52%"},
      {"smiles": "O=C(Nc1ccc2nc(SCC(=O)N3CCOCC3)sc2c1)c1cccc(Cl)c1", "survival": "32% (active)"},
      {"smiles": "CCC(=O)N1CCN(C(=O)CC)C1c1ccccc1", "survival": "93%"},
      {"smiles": "CC(C)c1ccc(NC(=O)CN2CCC(n3nnc4ccccc43)CC2)cc1", "survival": "69%"},
      {"smiles": "NNc1nc(N2CCOCC2)nc(N2CCOCC2)n1", "survival": "76%"},
      {"smiles": "O=C1c2[nH]nc(-c3ccccc3O)c2C(c2cccc(OCc3ccccc3)c2)N1CCCO", "note": "(stereo not given)", "survival": "56% (active)"},
      {"smiles": "CCc1cccc2sc(N3CCN(C(=O)C4CC4)CC3)nc12", "survival": "94%"},
      {"smiles": "CCc1cc2c(cc3c(=O)n(CCCC(=O)NCc4cccc(Cl)c4)ncn32)s1", "survival": "67%"},
      {"smiles": "CCCn1c2ccccc2c2cnn(CC(=O)NCC3CCN(Cc4ccc(F)cc4)CC3)c(=O)c21", "survival": "68%"},
      {"smiles": "CCn1c(C(=O)NCc2ccc(F)cc2)cc2oc3ccccc3c21", "survival": "89%"},
      {"smiles": "Cc1[nH]c2c(C)cccc2c1CCNC(=O)c1cc2ccccc2oc1=O", "survival": "86%"},
      {"smiles": "CCOc1cc(C(=O)N2CCC(c3ccncc3)CC2)cc(OCC)c1OCC", "survival": "17% (active)"},
      {"smiles": "O=c1n(Cc2cccc(C(F)(F)F)c2)c2ccccc2c2nc(-c3ccccc3)nn12", "survival": "80%"},
      {"smiles": "CCc1c(C)[nH][n+]2cnn(Cc3ccc(Cl)cc3)c2c1=O", "survival": "89%"},
      {"smiles": "Cc1ccc(-c2c3c(=O)n(C)c(=O)n(C)c3c3n2-c2ccccc2NC3c2ccc(C)cc2O)cc1", "note": "(stereo not given)", "survival": "2% (active)"},
      {"smiles": "COc1cccc(/C=N/NC(=O)CSCc2ccccc2)c1O", "survival": "69%"},
      {"smiles": "Cc1cccc(CSc2nc(-c3cccs3)ccc2C#N)c1", "survival": "18% (active)"},
      {"smiles": "COc1ccc(Cn2c(SCC(=O)N3CCN(c4ccc(F)cc4)CC3)nc3ccccc32)cc1", "survival": "47% (active)"},
      {"smiles": "Cc1nc(SCC(=O)Nc2ccc(C)c(Cl)c2)cc(-c2ccccc2)n1", "survival": "46%"},
      {"smiles": "COc1ccc(NC(=O)C2=CC(c3ccc4c(c3)OCO4)=NS(=O)(=O)N2C)cc1", "survival": "88%"},
      {"smiles": "COc1ccc(N(C(=O)c2ccco2)C(C(=O)NC2CCCC2)c2cc(OC)c(OC)c(OC)c2)cc1", "note": "(stereo not given)", "survival": "84%"},
      {"smiles": "COc1ccc(N2CCN(C(=O)CN3C(=O)CSc4c3c(C)nn4-c3ccccc3)CC2)cc1", "survival": "79%"},
      {"smiles": "CCOC(=O)c1cnc2c(C)c(Cl)ccc2c1Nc1ccc(N2CCOCC2)cc1", "survival": "43%"},
      {"smiles": "CCOC(=O)c1c(C)oc2nc(C)nc(NCc3ccccc3OCC)c12", "survival": "102%"},
      {"smiles": "COC(=O)C1(CO)NC(c2ccccc2F)C2C(=O)N(c3ccccc3)C(=O)C21", "note": "(stereo not given)", "survival": "86%"},
      {"smiles": "CCS(=O)(=O)N1CCc2cc(C(=O)Nc3ccc(C(=O)OC)cc3)ccc21", "survival": "49%"},
      {"smiles": "O=C(COc1ccccc1Cl)Nc1ccc(-c2nc3ccccc3s2)cc1", "survival": "52%"},
      {"smiles": "Cc1cc(C(F)(F)F)nn1-c1nc(-c2ccccc2)cc(C(F)(F)F)n1", "survival": "17% (active)"},
      {"smiles": "Cn1c(=O)oc2cc(S(=O)(=O)N3CCC(C(=O)N4CCN(c5ccccc5F)CC4)CC3)ccc21", "survival": "80%"},
      {"smiles": "CCCCN(CC)CCNC(=O)c1nn(C)c2c1CS(=O)(=O)c1ccccc1-2", "survival": "56%"},
      {"smiles": "COC(=O)c1c(NC(=O)C2c3ccccc3Oc3ccccc32)sc2c1CCC(C)C2", "note": "(stereo not given)", "survival": "56%"},
      {"smiles": "Cn1cc(-c2cc3n(n2)CCC(=O)N3CCCC(=O)Nc2ccccc2F)c2ccccc21", "survival": "134%"},
      {"smiles": "O=C(CC1Nc2cccc3cccc(c23)NC1=O)Nc1ccc(F)cc1", "note": "(stereo not given)", "survival": "111%"},
      {"smiles": "CCN1C(=O)CC(n2c(C)nc3ccccc32)C1=O", "note": "(stereo not given)", "survival": "96%"}
    ]}
  ]
}
